The source made the active and inactive calls.
Legend:
Albumin (Bos taurus) = Albumin (Bos taurus) (UniProt P02769); assay: compounds binding labelled BSA control protein – biochemical, small-molecule microarray, Alexa647 label, 635/667 nm fluorescence, artefact control for SMM control protein annotation, profiling panel (AID 1118); details: BSA-A647 binding, fluorescence 635 nm, higher = more signal;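 also: score merges 667 nm emission intensity and signal-to-noise per printed compound spot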
[1] = probe aXIP binding to arrayed compounds – biochemical, NeuroSMM set, 635/667 nm fluorescence, primary screen (AID 1119); details: small-molecule microarray, higher = more signal, called active from +8 up or from −8 down;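 also: probe is the protein aXip251-270 applied at 1 µg/mL to compound-printed slides; binding of probe to printed compounds measured as 667 nm fluorescence plus signal to noise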
[2] = probe aNOTCH3 binding on compound microarray – biochemical, small-molecule microarray, 635/667 nm fluorescence, primary screen (AID 1120); details: higher = more signal;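 also: probe is a biotin-tagged antibody raised against NOTCH3 rather than NOTCH3 protein; score merges spot fluorescence near 667 nm with spot signal to noise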
[3] = probe aNOTCH2 binding on compound microarray – biochemical, small-molecule microarray, 635/667 nm fluorescence, primary screen (AID 1121); details: higher = more signal;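 also: score merges feature fluorescence read at 667 nm with its signal to noise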
[4] = target: Carbonic anhydrase 2 (Homo sapiens) (UniProt P00918); assay: compounds binding carbonic anhydrase 2 – biochemical, small-molecule microarray, Alexa647-labelled CAII, profiling panel (AID 1122); details: CAII-A647 binding fluorescence, higher = more signal
[5] = COS7 lysate on small-molecule microarray, probe aHis, 635 nm (AID 1123); details: COS7 cell lysate, fluorescence, higher = more signal;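 also: z-score combines 667nm fluorescence intensity with signal-to-noise per printed compound spot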
[6] = probe aLAP1 signal on lysate-treated microarray – cell lysate, small-molecule microarray, COS7 lysate, primary screen (AID 1124); details: probe aLAP1, fluorescence, higher = more signal;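 also: lysate comes from COS7 cells expressing LAP1 and is applied at 0.3 µg/mL; score merges spot fluorescence near 667 nm with signal-to-noise over triplicate slides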
Sam68 (KHDRBS1) = assay: compounds binding KHDRBS1 protein – biochemical, small-molecule microarray, 635 nm fluorescence, primary screen (AID 1125); details: higher = more signal;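 also: score merges 667 nm channel intensity with signal to noise over triplicate slides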
[7] = tested on: Chordin-like protein 2 (CHRDL2); assay: compounds binding chordin-like 2 – biochemical, small-molecule microarray, 635 nm fluorescence, primary screen (AID 1126); details: fluorescence 635 nm, higher = more signal;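 also: printed compound slides probed with Chrdl2 protein at 4 µg/mL for 1 h at 4 C; score merges 667 nm emission intensity with signal to noise over three replicate slides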
[8] = target: Concanavalin-A (Canavalia ensiformis) (UniProt P02866); assay: compounds binding concanavalin A lectin – biochemical, small-molecule microarray, Alexa647 label, 635 nm, artefact control for SMM control protein annotation, primary screen (AID 1127); details: ConA-A647 binding fluorescence, higher = more signal;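 also: z combines 667 nm emission intensity with signal-to-noise across three replicate slides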
Chain of Concanavalin-A (Canavalia ensiformis) (P02866 whole entry, looked up): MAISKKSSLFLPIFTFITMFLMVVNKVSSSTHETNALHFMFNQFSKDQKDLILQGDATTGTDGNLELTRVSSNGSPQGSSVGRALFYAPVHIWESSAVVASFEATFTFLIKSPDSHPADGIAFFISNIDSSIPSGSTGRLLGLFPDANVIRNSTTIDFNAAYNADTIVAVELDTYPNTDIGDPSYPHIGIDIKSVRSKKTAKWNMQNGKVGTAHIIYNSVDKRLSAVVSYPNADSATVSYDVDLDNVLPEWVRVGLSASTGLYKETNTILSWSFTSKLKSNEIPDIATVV

Chain of Albumin (Bos taurus) (P02769 whole entry, looked up): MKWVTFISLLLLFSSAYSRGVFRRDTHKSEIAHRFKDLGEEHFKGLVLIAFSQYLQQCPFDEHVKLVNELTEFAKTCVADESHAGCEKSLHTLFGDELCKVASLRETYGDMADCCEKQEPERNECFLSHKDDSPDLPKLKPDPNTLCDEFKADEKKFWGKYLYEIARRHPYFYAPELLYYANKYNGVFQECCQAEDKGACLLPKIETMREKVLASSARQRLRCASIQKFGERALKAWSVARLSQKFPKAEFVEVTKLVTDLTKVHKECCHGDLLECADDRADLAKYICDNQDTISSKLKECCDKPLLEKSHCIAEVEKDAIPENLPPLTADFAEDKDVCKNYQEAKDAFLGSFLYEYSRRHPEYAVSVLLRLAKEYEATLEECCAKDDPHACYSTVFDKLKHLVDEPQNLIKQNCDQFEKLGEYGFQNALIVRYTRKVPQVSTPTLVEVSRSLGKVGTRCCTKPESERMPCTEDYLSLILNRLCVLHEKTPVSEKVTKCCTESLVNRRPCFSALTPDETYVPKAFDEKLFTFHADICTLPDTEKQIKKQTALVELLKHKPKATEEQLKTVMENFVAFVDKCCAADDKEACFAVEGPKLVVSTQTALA

Compound	composite z-score (Albumin (Bos taurus))	composite Z-score [1]	composite z-score [2]	composite z-score [3]	composite z-score [4]	composite z-score [5]	composite z-score [6]	composite z-score (Sam68 (KHDRBS1))	composite z-score [7]	composite z-score [8]
C=CC[C@@]1(C(=O)N2CCOCC2)N=C(c2ccc(OCCCO)cc2)O[C@@H]1c1ccccc1N=[N+]=[N-]	0.872	-0.885 (inactive)	0.364	0.0753	0.419	2.43	1	1.29	-0.142	1.09
O=C1C2C=CC(C(O)c3ccc(B(O)O)cc3)N(Nc3ccccc3)C2C(=O)N1c1ccccc1 (stereo not given)	0.764	0.387 (inactive)	0.127	-0.0438	0.793	0.408	-0.0389	-0.346	-0.0149	-0.874
COCCOC(=O)N1C(=O)[C@@]2(c3cc(C#Cc4ccc(OC)cc4)ccc31)[C@H](C(=O)N1CCN(c3ncccn3)CC1)[C@H]1C(=O)O[C@H](c3ccccc3)[C@H](c3ccccc3)N1[C@@H]2c1ccc(O)cc1	0.259	0.0527 (inactive)	-0.112	-0.0277	0.287	0.722	0.232	0.634	-0.0397	0.762
O=C(CS)NCCCCCCNC(=O)[C@@H]1C[C@@H]2C(=O)N3CCC[C@H]3C(=O)N2[C@@H]1c1ccc(O)cc1	-0.766	3.04 (inactive)	-0.273	-0.116	0.645	2.88	0.827	0.5	0.361	0.443
CC1=C2[C@@H](CCc3ccccc3)OB(O)C[C@@H]2n2c(=O)n(-c3ccccc3)c(=O)n2C1	0.201	0.131 (inactive)	0.199	-0.11	0.478	0.224	0.0327	0.617	0.469	1
C=C[C@H](COC(C)=O)N(Cc1ccc(OC(C)=O)c(OC)c1)S(=O)(=O)c1ccc(Br)cc1	0.777	0.365 (inactive)	0.223	0.272	0.512	0.987	0.509	0.988	0.771	1.04
COC(=O)[C@@]1(Cc2ccccc2N=[N+]=[N-])COC(c2ccc(OCCCO)cc2)=N1	-0.261	1.07 (inactive)	-0.0546	-0.112	0.573	1.99	0.753	0.994	-0.473	1.08
C=CCOC(=O)[C@@H]1[C@H]2C(=O)O[C@H](c3ccccc3)[C@H](c3ccccc3)N2[C@H](c2ccc(OCCOC(=O)[C@@H]3C[C@@H]4C(=O)N[C@@H](Cc5ccccc5)C(=O)N4[C@@H]3c3cccc(OCCO)c3)cc2)[C@@]12C(=O)Nc1ccc(I)cc12	-0.912	-0.292 (inactive)	-0.0328	-0.0389	0.537	1.1	0.283	1.31	1.11	0.795
CCOC(=O)C1=CCC(c2ccc([N+](=O)[O-])cc2)N(S(=O)(=O)c2ccc(C)cc2)C1 (stereo not given)	0.261	0.448 (inactive)	0.0351	-0.0439	0.408	1.12	0.279	0.377	-0.0439	0.666
COCCOC(=O)N1C(=O)[C@@]2(c3cc(C#CC4(O)CCCCCC4)ccc31)[C@H](C(=O)N1CCCCCCC1)[C@H]1C(=O)O[C@H](c3ccccc3)[C@H](c3ccccc3)N1[C@@H]2c1ccccc1OCCO	0.155	0.176 (inactive)	0.922	0.191	0.452	2.83	0.542	1.33	1.09	0.827
CCOC(=O)C1=CCC(c2ccc(C#N)cc2)N(S(=O)(=O)c2ccc(C)cc2)C1 (stereo not given)	0.886	0.356 (inactive)	0.1	0.188	0.695	1.63	1.18	1.3	-0.1	1.14
COCCOC(=O)N1C(=O)[C@@]2(c3cc(C#CCNC(N)=O)ccc31)[C@H](c1ccc(OCCO)cc1)N1[C@H](c3ccccc3)[C@H](c3ccccc3)OC(=O)[C@H]1[C@@H]2C(=O)N1CCc2cc(OC)c(OC)cc2C1	-1.03	-0.0505 (inactive)	0.112	-0.0349	0.22	0.592	0.127	0.498	0.756	0.878
C=CC(=C)C1=CCO[C@@H]1[C@H]1CCCN1S(=O)(=O)c1ccccc1[N+](=O)[O-]	0.656	0.0499 (inactive)	0.117	-0.0926	0.481	0.158	-0.262	0.471	1.04	1.1
O=C1N(CCS(=O)(=O)c2ccccc2)Cc2ccccc2[C@H]2OC(c3ccc(OCCCO)cc3)=N[C@@]12CCS(=O)(=O)c1ccccc1	-0.284	1.81 (inactive)	-0.0247	-0.0586	0.524	2.64	0.708	1.3	0.242	1.22
O=C1O[C@@H](c2ccccc2)[C@@H](c2ccccc2)N2[C@@H](c3ccc(OCCO)cc3)[C@]3(C(=O)Nc4ccc(C#CC5=CCCCC5)cc43)[C@@H](C(=O)O)[C@H]12	0.953	0.556 (inactive)	0.206	0.0588	0.499	0.866	0.711	1.3	0.0501	1.16
COC(=O)C(CC#Cc1ccc2c(c1)[C@]1(C(=O)N2)[C@H](c2ccc(OCCO)cc2)N2[C@H](c3ccccc3)[C@H](c3ccccc3)OC(=O)[C@H]2[C@@H]1C(=O)NC[C@H](O)c1ccccc1)C(=O)OC	0.819	0.0996 (inactive)	0.0556	-0.115	0.497	1.97	-0.131	1.29	-0.28	1.14

— PubChem BioAssay
